CYP2C19 activ: cytochrome P450 2C19 (human) activation; P33261; recombinant CYP2C19, luciferin-H EGE luminescence; hits give high values; 0 = fully inhibited enzyme, 1 = untreated enzyme; activation factor at 5 µM; 96,000 tested, under 10 active; AID 1025;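 active means activation factor of at least 2 at 5 µM in the primary screen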;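 further: 0 = wells with 2.5 mM tranylcypromine and 1 = vehicle-only wells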
CYP2C9 inhib: human CYP2C9 inhibition | CYP2C9 Supersomes, luciferin-H conversion, luminescence | P11712 | AID 777 | 20% of 96,000 active | inhibition, % at 5 µM;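 active means blocking of liver enzyme CYP2C9 beyond about 50% at 5 µM, limit read from the data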
CYP2C19 inhib: human CYP2C19 inhibition. 21% of 96,000 active. AID 778. CYP2C19 Supersomes, luciferin-H EGE luminescence, 30 min. inhibition, % at 5 µM;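 active means CYP2C19 inhibition above a set limit at 5 µM in the primary screen, cut at about 50% in these data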;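 further: plate controls were negative control wells for no effect and 2.5 mM tranylcypromine positive control for full effect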
CYP2C9 activ: increases human cytochrome P450 2C9 activity. P11712. activation factor at 5 µM. 1.4% of 96,000 active. recombinant CYP2C9, luciferin-H conversion, luminescence; hits give high values; factor 1 = untreated enzyme, 0 = blocked. AID 1024;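 active means activation factor of 2 or more for CYP2C9 at a 5 µM dose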;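 further: 0 = sulfaphenazole-blocked wells and 1 = vehicle-only wells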
Cav3 T inh: blocks human Cav3.2 T-type calcium channel | Cav3.2-expressing cells, Fluo-4 calcium fluorescence FDSS; hits give low values | B-score at 10 µM | 4% of 100,000 active;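 active means single-dose well whose peak fluorescence ratio is a statistical outlier from its plate by either plate-standardised score or position-corrected B-score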
* hit, by the source's call; / = not tested or not shown. Sampled rows, rich in hits. Any-hit rate of the full collection: about 27%.

SMILES	CYP2C19 activ	CYP2C9 inhib	CYP2C19 inhib	CYP2C9 activ	Cav3 T inh
COc1cc(CCC(=O)Nc2cc(Cl)ccc2N2CCN(C)CC2)cc(OC)c1OC	0.4	46	64*	0.5	1.6
O=C(Nc1ccccc1)c1cccc(S(=O)(=O)NCc2ccco2)c1	0.5	51*	51*	0.5	1
COc1ccc2c(c1)c(=O)oc1c(C)c(OCC(=O)N3CCc4ccccc4C3)ccc12	0.6	62*	37	0.4	-0.57
Cc1c(Br)cc(C(=O)NCCCN2CCOCC2)c(C)c1C	0.8	-60	24	1.6	0.61
Nc1nnc(COc2ccc(Br)cc2Br)s1	0.3	6	71*	0.9	-0.51
Cc1cc(C)c(S(=O)(=O)NCC(=O)O)cc1C	1.1	-14	-8	1.1	0.22
COC(=O)c1ccccc1NC(=O)CSc1nnc(Cc2ccc(Cl)cc2)o1	0.1	82*	91*	0.2	/
COC(=O)c1cc(-c2c(C)oc3cc(OC(C)C)ccc3c2=O)c(C)o1	0.4	67*	60*	0.3	0.16
O=S(=O)(c1ccccc1)c1cccc(S(=O)(=O)N2CCCCC2)c1	0.1	-23	87*	1.2	-1.5
CC(/C=N/N1CCN(c2ccccc2)CC1)=C\c1ccco1	0.4	23	56*	0.8	-0.45
Cc1csc(SCc2nnc(-c3ccc(Cl)cc3)o2)n1	0.4	24	62*	0.8	-3
CSc1nc(-c2ccco2)nn1S(C)(=O)=O	1.1	-26	-14	1.3	-0.0045
CCn1c(SCC(=O)NCc2ccc(F)cc2)nc2c(c1=O)SC(C)C2 (stereo not given)	0.9	63*	6	0.4	-1.1
Cc1noc(/C=C/c2ccc(-c3ccccc3Cl)o2)c1[N+](=O)[O-]	1.2	1	-18	1	-2.9
O=C(Cn1cc(C(=O)c2cccs2)c2ccccc21)NCC1CCCO1 (stereo not given)	0.3	47	67*	0.5	0.38
COC(=O)CSc1nnc(C2COc3ccccc3O2)n1-c1ccccc1 (stereo not given)	0.4	16	58*	0.8	0.011
Cc1sc2nc(CN(Cc3cccs3)C(=O)C3CC3)[nH]c(=O)c2c1C	0	88*	97*	0.1	-2.1
CC(C)(C)c1ccc(NC(=O)c2ccc3c(c2)S(=O)(=O)c2ccccc2C3=O)cc1	/	/	/	/	0.086
Cc1ccccc1N1C(=O)CC(N(O)c2ccccc2)C1=O (stereo not given)	0.3	-20	74*	1.2	0.039
CCOc1ccc(N/C=C/C(=O)c2ccc3ccccc3c2)c([N+](=O)[O-])c1	1	-108	4	2.1*	0.12
Cc1ccc2cc(C(c3nnnn3C3CCCC3)N3CCN(c4ccc(F)cc4)CC3)c(=O)[nH]c2c1 (stereo not given)	/	/	/	/	-5.3*
C=CCc1ccccc1OCC(O)CN1CCN(c2ccccc2F)CC1 (stereo not given)	0.3	55*	66*	0.5	-2.4
Fc1cccc(Cl)c1Cn1nnc2c(NCc3ccccn3)ncnc21	/	/	/	/	0.5
Fc1ccc2[nH]c3c(N4CCN(C5CCCCC5)CC4)ncnc3c2c1	0.3	76*	67*	0.2	/
CCCCn1c(-c2csc3ccccc23)n[nH]c1=S	0	89*	97*	0.1	/
SMILES	CYP2C19 activ	CYP2C9 inhib	CYP2C19 inhib	CYP2C9 activ	Cav3 T inh
Cc1nc(Oc2ccc(Cl)cc2)c2oc3ccccc3c2n1	1	-1	0	1	0.84
COc1ccc(CCN2CC(C(=O)NCc3ccco3)CC2=O)cc1OC (stereo not given)	0.9	9	10	0.9	0.086
Cc1ccc(NC(=O)CC2SC3=NCCCN3C2=O)c(C)c1 (stereo not given)	1	-19	-1	1.2	/
CC(C)COc1ccc(C(=O)NCc2ccco2)cc1	0.8	22	18	0.8	-0.21
CCCNC(C)C(=O)Nc1ccccc1C (stereo not given)	/	/	/	/	0.42
Cc1c(Cl)ccc2c1NC(=O)[C@]21[C@@H]2C(=O)N(Cc3ccccc3)C(=O)[C@@H]2[C@@H]2CCCN21	0.3	73*	66*	0.3	-3.1
COc1ccc(S(=O)(=O)NCc2ccccn2)cc1	0.7	12	32	0.9	0.83
CCCN(CCC)CCCNC(=O)CC1Nc2ccccc2NC1=O (stereo not given)	1	-41	1	1.4	0.26
CC1CCN(S(=O)(=O)c2cccc(-c3csc(-c4cccnc4)n3)c2)CC1	0.1	79*	85*	0.2	0.19
O=C(NCC1CCCO1)c1ccc(NC(=O)C2C3C=CC(C3)C2C(=O)O)cc1 (stereo not given)	1	8	1	0.9	1.1
CCCc1cc(C(=O)O)c2ccccc2n1	1.1	-5	-14	1	0.37

Assay outcomes from PubChem.
